HT1080-NT tox – kills 2HG-producing HT-1080-NT fibrosarcoma cells; HT-1080-NT fibrosarcoma viability, CellTiter-Glo ATP luminescence, 48 h; Potency, µM (top dose mostly 46.1 µM), inactives show at the top dose activity, negative = less viability, actives largely listed as cytotoxic; hit rate 1.6% among 360,000; AID 686970;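 also: NT is the 2HG producing partner of a matched IDH1 knockdown line; potency is read from the fitted curve at half-maximal effect; 0% = DMSO-treated cells and -100% = media-only wells without cells; nearly all actives have a fitted effect of over 55% in size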
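Read-out is CellTiter-Glo luminescence after 10 minutes at room temperature, following 48 hours' compound treatment of HT-1080-NT cells (750 cells/well, RPMI, 5% FBS, 37 degrees C).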
IL-1B inflam inh – blocks inflammasome-driven IL-1 beta release; hit rate 4.7% among 360,000; THP-1 LPS/ATP IL-1B secretion, AlphaLISA, 16 h; active compounds read low; AID 743279; activity change, % at 57.5 µM; in the data active = activity change below about -50%; inconclusive = mostly about -30% to -49%
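Secreted IL-1B measured by AlphaLISA bead assay after 16 h compound exposure of THP-1 cells; compounds (final up to 57.5 uM) added 1 h before LPS (250 ng/mL) and ATP (1.25 mM) stimulation; lower signal means less secretion.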
ELG1 repair inh – ELG1-dependent DNA repair inhibition; Potency, µM (titrated, usually from 46.1 µM), for the others: at the highest dose activity change, negative = inhibition, most hits filed as inhibitors; hit rate 2.3% among 330,000; HEK293T ELG1-luciferase reporter, luminescence, 16 h; DNA damage induced by 5-fluorouridine; also: potency is read from the fitted curve at half-maximal effect; nearly all actives have a fitted effect of over 55% in size
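HEK293T cells expressing luciferase-tagged ELG1 (2,000/well) received 5-Fluorouridine plus compound or DMSO for 16 hr at 37 °C. Luciferase was read by ONE-Glo luminescence after 30 min at room temperature.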
DT40 TDP1 no CPT – qHTS for Inhibitors of human tyrosyl-DNA phosphodiesterase 1 (TDP1): qHTS in cells in absence of CPT; Potency, µM (doses to about 46.2 µM), without a hit: at the top dose activity change, negative = growth inhibition, usual class: inhibitors; hit rate 15% among 420,000; DT40 Tdp1-/- hTDP1 cells, no CPT, ATP luminescence, 48 h; also: potency is read from the fitted curve at half-maximal effect; nearly all actives have a fitted effect of over 55% in size
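A cellular qHTS used chicken DT40 cells lacking endogenous Tdp1 but carrying stably transfected human TDP1. Compounds were applied without camptothecin, and cell growth kinetics were judged by ATP-dependent luminescence after ≥48 hr.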
TDP1 cell CPT – growth inhibition of DT40 Tdp1-/-;hTDP1 cells with camptothecin (screen for TDP1 inhibitors); chicken DT40 Tdp1-/-;hTDP1 cells + 20 nM CPT, ATP luminescence, 48 h; Potency, µM (doses to about 46.2 µM), without a hit: at the highest dose activity change, negative = growth inhibition, hits mostly inhibitors; hit rate 12% among 420,000; AID 686979; also: potency is read from the fitted curve at half-maximal effect; nearly all actives have a fitted effect of over 55% in size
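Chicken DT40 Tdp1-/- cells stably complemented with human TDP1 were seeded at 400 cells/well in medium containing 20 nM camptothecin, exposed to pin-transferred compounds, and grown at 37 °C for at least 48 hr. Viability was read as ATP luminescence.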
HT1080 IDH1KD tx – kills HT-1080 cells with IDH1 knockdown; hit rate 2% among 360,000; HT-1080 IDH1 knockdown viability, ATP luminescence, 48 h; AID 686971; Potency, µM (titrated, usually from 46.1 µM), without a hit: at the top dose activity, negative = toxicity, usual class: cytotoxic;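 also: potency is read from the fitted curve at half-maximal effect; 0% = DMSO wells and -100% = cell-free medium wells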
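CellTiter-Glo luminescence after 48 h compound exposure at 37 degrees C of IDH1-knockdown HT-1080 cells in 5% FBS RPMI. %Activity scaled between DMSO wells and cell-free media wells, with curves fitted and assigned curve classes.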
Numbers without * were called inactive; i = inactive; ? = inconclusive; . = not tested or not shown; ! = repeats disagree; [ ] = remark or other dose. Rows were chosen to be rich in hits. Some 19% of all compounds tested hit in one or more screens of this group. Unless noted, calls follow the shape of the dose curve; as a rule, active = well fitted curve in the direction sought with a large enough effect; inconclusive = small, poorly fitted or top-dose-only effect, or another doubt; inactive = no such curve, though single readings can be large; an effect the other way counts as inactive or inconclusive. Unless noted, % is scaled to controls: 0 for no effect and ±100 for the full control effect.

SMILES	HT1080-NT tox	IL-1B inflam inh	ELG1 repair inh	DT40 TDP1 no CPT	TDP1 cell CPT	HT1080 IDH1KD tx
COc1cc2c(c(OC)c1OC)-c1ccc(NC(=O)c3ccccc3)c(=O)cc1[C@@H](NC(C)=O)CC2	0.1%	4.2	?	-9.0%	3.3%	0.0%
CCOc1ccc(S(=O)(=O)Nc2nc3ccccc3nc2N2CCN(C)CC2)cc1	-1.4%	17.1	15.2%	-8.8%	4.4%	0.5%
O=C(NCCCN1CCOCC1)c1ccc(Cl)c([N+](=O)[O-])c1	15.0%	-2.3	.	-2.8%	7.1%	13.0%
Cc1nc(C)n(CC(C)C(=O)N2CCN(S(=O)(=O)c3ccc(Cl)cc3)CC2)n1 (centres undefined)	-4.1%	43.7	-3.0%	-8.1%	10.7%	12.0%
COc1ccc(CCNC(=O)C2COc3ccccc3C2)cc1OC (centres undefined)	.	.	.	-14.6%	-7.4%	.
CN(C(=S)NC(=O)C1CCCC1)c1ccccc1	0.0%	5.7	.	-17.9%	-24.4%	5.5%
OC(C[n+]1c(Cl)ccc2ccccc21)c1ccccc1 (centres undefined)	.	.	.	?	8.91µM*	.
CCN1C(=O)[C@@H]2[C@@H]3CN(S(=O)(=O)c4ccc(C)cc4)[C@@H](c4ccccc4F)[C@@H]3C(=O)C[C@@H]2C1=O	22.0%	-8.5	.	-22.5%	-8.6%	17.2%
CCCN1C(=O)/C(=C\c2ccncc2)SC1=Nc1ccccc1	-11.3%	-98.3*	-0.3%	?	?	-13.1%
N#Cc1ccc(NC(=O)CCc2ccc(S(=O)(=O)N3CCOCC3)cc2)cc1	5.2%	19.5	?	-7.0%	-33.0%	0.0%
CN1OC[C@@H]2CN(C(=O)C(C)(C)C)[C@H](c3ccc(-c4cccnc4)cc3)C[C@@H]21	13.5%	-0.4	.	-5.8%	-13.0%	0.1%
COCc1nnc(NC(=O)C2CCN(C(=O)c3ccccc3)CC2)s1	.	.	.	7.5%	-1.6%	.
CCOc1ccc(NC(=S)NC(=O)c2c(Br)cnn2C)c([N+](=O)[O-])c1	14.0%	-4.1	24.3%	23.1µM*	20.6µM*	14.1%
COc1ccc(NC(=O)N2CCN(c3ccc([N+](=O)[O-])cc3)CC2)cc1	14.9%	1.6	7.7%	2.31µM*	2.31µM*	12.9%
COc1ccc(OC)c(NC(=O)c2cccc(NC(=O)c3ccccc3)c2)c1	2.1%	-56.8*	?	?	?	-2.7%
CCn1c(C)[n+](Cc2ccccc2)c2ccc(Cl)cc21	-19.2%	22.3	14.6µM*	11.6µM*	10.3µM*	-1.8%
Oc1ccccc1C=NNC(=S)NC1CC2C=CC1C2 (centres undefined)	-7.5%	117.8	.	?	?	?
Nc1cc(Br)cc2c1[nH]c(=O)c1ccccc12	-19.1%	0.1	.	-18.7%	?	0.5%
CCN1C(=O)C(O)(CC(=O)c2ccccn2)c2ccccc21 (centres undefined)	2.6%	28.7	7.7%	5.17µM*	5.8µM*	1.9%
CCC1=Nc2cc(C(=O)NC(C)c3ccccc3)ccc2Sc2ccc(Cl)cc21 (centres undefined)	.	.	.	?	16.4µM*	.
O=C(OCC(=O)C12CC3CC(CC(C3)C1)C2)c1ccc(O)cc1O	13µM*	?	29.3%	?	?	18.4µM*
Cc1c(C(=O)N2CCC(C)CC2)c(S(=O)(=O)NCc2ccc(Br)cc2)c(C)n1C	.	.	.	?	-33.7%	.
CC(=O)c1cccc(-c2ccnc3c2CC(C(=O)Nc2ccc(Cl)cc2)O3)c1 (centres undefined)	?	-7.9	.	20.6µM*	?	16.4µM*
CCC(=O)CN(Cc1cc(OC)ccc1OC)S(=O)(=O)c1ccccc1Br	-0.4%	-2.8	-4.9%	-7.8%	?	-1.8%
COc1ccc(NC(=O)N2CCCC3(CCN(C(C)=O)CC3)C2)cc1	.	.	.	2.9%	9.3%	.
SMILES	HT1080-NT tox	IL-1B inflam inh	ELG1 repair inh	DT40 TDP1 no CPT	TDP1 cell CPT	HT1080 IDH1KD tx
COc1ccc(OC)c(S(=O)(=O)Nc2ccc3oc(C)c(C(C)=O)c3c2)c1	-27.0%	22.5	-9.6%	14.6µM*	16.4µM*	-27.9%
C#Cc1ccc([C@H]2C=C(C(=O)N3CCN(Cc4ccc5c(c4)OCO5)CC3)O[C@@H](OCC)[C@@H]2CCCO)cc1	-6.6%	-50.1*	18.3µM*	?	?	-13.7%
Cc1cccc(Oc2nc3ccccn3c(=O)c2/C=C(\C#N)C(=O)NC2CCS(=O)(=O)C2)c1C (centres undefined)	-9.6%	-99.3*	?	?	?	-16.9%
COc1ccc(-c2c(C#Cc3ccsc3)c3cc(-c4ccc(C(N)=O)cc4)ccc3n2C)cc1	11.8%	-6.9	-14.0%	?	23.1µM*	-10.0%
COc1cccc(N2CCN(C(=O)CCc3c(C)nc4c(c3C)c(=O)n(C)c(=O)n4C)CC2)c1	.	.	.	?	-8.8%	.
COc1ccc2[nH]cc(C(=O)C(=O)N3CCCCC3)c2c1	-3.0%	-16.3	7.5%	-3.0%	-10.5%	-6.7%
COc1ccc(Br)cc1CN(C)C(C)C(=O)Nc1cc([N+](=O)[O-])ccc1OC (centres undefined)	-4.6%	33.4	?	23.1µM*	?	-2.0%
Cc1ccc(S(=O)(=O)N2CC3(O)CN(C(=O)OC(C)C)N(C(=O)OC(C)C)CC3(OC(=O)NCC3CCCCC3)C2)cc1 (centres undefined)	?	?	.	?	16.4µM*	?
COCCNC(=O)c1c(N)n(/N=C/c2cccs2)c2nc3ccccc3nc12	-7.9%	-2.9	?	16.4µM*	?	-13.1%
COc1ccc(S(=O)(=O)N2CCCCCC2)cc1C(=O)N(C)Cc1ccc(OC)c(OC)c1OC	-3.3%	-14.7	?	23.1µM*	?	9.3%
Cc1ccccc1OCC(=O)NNC(=O)C1CC(=O)N(c2ccc3c(c2)OCCO3)C1 (centres undefined)	-0.6%	-21.5	0.4%	-9.0%	?	-2.5%
CCCCN1C(=O)C(CC(=O)NCCc2ccccn2)CC(C(=O)N2CCOCC2)=C1C (centres undefined)	0.4%	24.2	.	0.7%	-7.3%	0.1%
CC(C)(C)c1ccc(OCCC(=O)Nc2ccc(N3CCOCC3)cc2N2CCOCC2)cc1	?	-51.1*	20.6µM*	16.4µM*	16.4µM*	?
CN(C)Cc1c(C(=O)N/N=C/c2ccccc2OCc2c(F)cccc2Cl)nnn1-c1nonc1N	11.6µM*	40.5	?	5.17µM*	4.11µM*	8.2µM*
N#Cc1ccc(NC(=S)Nc2ccccc2)cc1	-9.1%	i	-0.3%	14.6µM*	?	12.0%
Cc1c(C(=O)N2CCCCC2)c(S(=O)(=O)NCc2ccccc2Cl)c(C)n1C	2.8%	-0.4	-3.0%	?	23.1µM*	9.5%
C#CCN(C[C@@H]1[C@@H](OC(=O)NCC2CCCCC2)[C@@H](OC(=O)NCC2CCCCC2)Cn2c(=O)ccc(=O)n21)S(=O)(=O)c1ccc(C)cc1	5.17µM*	-106.4*	.	3.26µM*	2.91µM*	2.59µM*
COc1ccc2c([N+](=O)[O-])c(Cl)[nH]c2c1	1.3%	1.5	0.2%	-7.6%	-18.2%	-0.1%

High-throughput results deposited in PubChem BioAssay by National Center for Advancing Translational Sciences (NCATS).
